From ChEMBL document CHEMBL3988442, “University of Dundee, Small-Polar-MMV Screening Library” (2021)
Hit rate of the full screen: of about 48,000 compounds, about 13,000 (27%) showed an effect of 50% or more. The list shows a part of the results.

tested on: Wolbachia pipientis; experiment: Anti-Wolbachia Cell-Based Screen; type: functional; set-up: scale not given: in the data most compounds retested in dose-response had high values; conditions: 5 µM

SMILES	Percent Effect [%]
CCc1ncc(C(=O)NCCn2c(C)cc(C)nc2=O)cn1	5.273
CC(C)c1noc(CN(Cc2cccs2)C2CC2)n1	16.09
Cc1cc(C)c(C(=O)NC2CCCc3nc(N(C)C)ncc32)cc1C (stereo not drawn)	-4.078
O=C(O)C(F)(F)F.O=C(c1ccccc1)N1CCC[C@]2(C[C@@H](OCc3ccncc3)CO2)C1	6.805
Cc1cc(NCC(=O)N(C)Cc2cccs2)c(C(N)=O)cc1F	8.297
CC(=O)N1CCC(c2nnc3ccc(C(=O)NC(C)C)cn23)C1 (stereo not drawn)	15.69
CN(c1ncc(S(N)(=O)=O)s1)C1CCc2ccccc2C1 (stereo not drawn)	1.957
CCn1cc(CN2CCC(NS(C)(=O)=O)CC2)cc1C#N	-7.298
CCOCC1(CNCc2cc(O)c3cc(C)ccc3n2)CC1	1.355
CN(CC1CCC1)C(=O)c1ccc(-c2nc(C3CC3)n[nH]2)cc1	0.7414
Cc1nnc(NC(=O)NCc2ccnc(N(C)C)c2)s1	99.1
N#Cc1ccc(CC(=O)N2CCCC(n3cccn3)C2)cc1 (stereo not drawn)	3.73
CS(=O)(=O)CCN(CCc1cccc(F)c1)C1CC1	102.8
CS(=O)(=O)NCc1cc2n(n1)CCCN(Cc1ccc(Cl)s1)C2	7.385
Cc1csc(CN2CCC3(CC2)COC(COCC2CC2)C3)n1.O=C(O)C(F)(F)F (stereo not drawn)	87.23
COc1ccc(Br)cc1NCC(=O)NC(C)(C#N)C1CC1 (stereo not drawn)	14.48
Nc1cc2c(nn1)CCN(C(=O)c1ccc(Oc3cccnc3)cc1)C2	5.491
Cc1cc(C)n(C2CCCN(C(=O)c3ccc(F)cc3F)C2)n1 (stereo not drawn)	0.0476
CC(C)COC(=O)N1CC(=O)N(Cc2ccco2)CC(O)C1 (stereo not drawn)	111.6
CC(C)CN1CCc2[nH]cnc2C12CCN(C(=O)c1ccc[nH]1)CC2	3.052
Cc1cc(C(=O)N2CCCC(c3nccn3C)C2)cc(S(N)(=O)=O)c1C (stereo not drawn)	99.7
Cc1ccc(C(=O)N2CCSCC2)cc1N1CCNC1=O	-1.525

SMILES	Percent Effect [%]
CCN(C)C[C@@H]1CN(S(=O)(=O)c2ccc(C#N)cc2)C[C@@H]1CO	-9.397
Cn1cnc(-c2nc(C(=O)NCCN3CCOCC3)c3ccccn23)c1	-34.35
Cn1cc(CN2CCCC3(CCCN3S(C)(=O)=O)C2)cn1.O=C(O)C(F)(F)F (stereo not drawn)	1.436
O=C(NCCN1CCCCC1)c1cccc(Cl)c1Cl	-2.651
O=C(Cn1cccn1)NCC1CCCN(Cc2ccccc2)C1 (stereo not drawn)	8.029
COCCN(C)C(C)c1cccc(S(N)(=O)=O)c1 (stereo not drawn)	128.5
CCc1nnc2n1CCN(C(=O)c1ccc3[nH]cnc3c1)C2	-15.67
O=C(O)C(F)(F)F.O=C(O)C(F)(F)F.c1cnn(CCCO[C@@H]2CC[C@H]3[C@H]2OCCN3CC2CCOCC2)c1	107.9
CCc1cnc(N2CC[C@@H]3CN(C(=O)c4ccco4)CCO[C@@H]3C2)nc1	10.92
O=C(O)C(F)(F)F.c1coc(CN2CCc3onc(Cn4cccc4)c3C2)c1	-0.2735
CN(C)CC(=O)N1CCC2(CC(=O)N(c3cccc(C#N)c3)C2)C1.O=C(O)C(F)(F)F (stereo not drawn)	-15.58
O=C(c1nc(Cc2c[nH]c3ccccc23)no1)N1CCOCC1	109.7
O=C1CCC2(CCCN(C(=O)c3cccs3)C2)N1 (stereo not drawn)	-85.27
Cc1cccc(N(CCC(N)=O)C(=O)c2ccnc(C)n2)c1	-10.53
NC(=O)c1cccc(CNC/C=C/c2ccccc2)c1	-6.459
CC(NC1(CNC(=O)CC2CCCC2)CCOCC1)c1ccccc1 (stereo not drawn)	-11.89
COc1ccc(N2CCN(Cc3nc(CSC)no3)CC2=O)cc1	98.96
CCCN1CCC2(C1)c1ccccc1S(=O)(=O)N2Cc1ccc(F)cc1 (stereo not drawn)	8.528
Cc1nc(C)n(C2CCCN(C(=O)c3ccc(N(C)C)nn3)C2)n1 (stereo not drawn)	-4.997
CCCc1cc(NCCC2CCCOC2)n2nccc2n1 (stereo not drawn)	-37.65
Cc1nc2oc(C(=O)N3CCCC3)c(N)c2c2c1CCCC2	89.55
O=C(C1CC=CC1)N1C[C@@H]2CN(Cc3ccsc3)CCO[C@@H]2C1.O=C(O)C(F)(F)F	1.635

SMILES	Percent Effect [%]
O=C(c1cc(F)cc(F)c1)N1CCC(O)(C(F)(F)F)CC1	87.26
Cc1ccc(C)c(CN2C[C@H]3CC[C@@H]2CN(C(=O)c2cccnc2)C3)c1	3.177
COCCNC(=O)[C@@H]1CCO[C@@H]2CCN(c3ccc(C)nn3)C[C@@H]21	-1.212
O=C(O)C(F)(F)F.O=C(O)c1cc(NS(=O)(=O)c2ccc(Cl)s2)ccc1N1CCOCC1	94.51
COc1ccccc1NC(=O)Cc1c(C)nc2c(c1C)c(=O)[nH]n2C	-0.4507
O=C(NCCN1CCOCC1)C(OC1CCCC1)c1ccccc1 (stereo not drawn)	1.172
O=c1ccc2c(n1CC1CC1)CCN(c1ncccn1)CC2	91.07
O=C(CO)N1CCc2onc(Cn3cccn3)c2C1	6.984
Cn1cnc(CN2Cc3nccn3CC2c2ccccc2)c1 (stereo not drawn)	137.8
CCN(CC)C(=O)c1ccc(CNc2cncc(-n3cccn3)n2)cc1	118.2
O=C(O)C(F)(F)F.O=C1CC2(CCCCN2C(=O)c2ccncc2)CN1CC1CC1 (stereo not drawn)	106.2
COCc1cccc(NS(=O)(=O)c2cc(C(=O)O)cs2)c1	-2.674
Cc1ccc(-c2nc(CN3CCOC(Cn4cncn4)C3)cs2)o1 (stereo not drawn)	11.16
O=C(Nc1cnn(CC(=O)N2CCCCO2)c1)c1ccsc1	8.582
Cc1cc(N2CCN(Cc3ccccc3)CC(O)C2)cc(C)n1 (stereo not drawn)	-18.63
Cc1noc(C)c1CCC(=O)N1CCOCC1CC(=O)N1CCCC1 (stereo not drawn)	72.16
Cc1ccc(CN2CCC3(C2)C(=O)N(CC2CC2)c2ccccc23)s1.O=C(O)C(F)(F)F (stereo not drawn)	106.7
COCC(=O)N1CCC(c2cc(N(C)C)cc(C)n2)CC1	144.6
O=C(OC1CCC1)c1ncccc1C(F)(F)F	-15.91
CCOCC1CN(Cc2ccco2)Cc2ccnn2C1 (stereo not drawn)	-17.9
Cc1nc2c(c(N3CCC(O)(CN4CCCC4)CC3)n1)CCN(C)CC2	-16.37
CCn1nnc2c1C(COCCN(C)C)CN(Cc1ccc(C)s1)C2.O=C(O)C(F)(F)F.O=C(O)C(F)(F)F (stereo not drawn)	104.1

SMILES	Percent Effect [%]
Cn1cc(C(=O)N2CCCN(c3cccnn3)CC2)c2ccccc21	-6.467
O=C(c1scc2c1OCCO2)N1CCOC(Cc2cccc(F)c2)C1 (stereo not drawn)	-18.9
COC(=O)c1cccc(NC(=O)CCn2nc(-c3cccs3)oc2=O)c1	-4.824
COc1ccc(C(C)NC(=O)NCCCn2cncn2)cc1F (stereo not drawn)	3.932
CC(C)Oc1ccc(C(=O)N2CC[C@H](O)[C@@H](n3ccnc3)CC2)cc1	122.3
CC(NCc1nnc2n1CCCC2)C(=O)N1CCc2sccc2C1 (stereo not drawn)	124.2
O=C(NC[C@H]1O[C@H](Cc2cc(-c3ccccn3)on2)CC[C@@H]1O)C1CC1	-6.652
CN1CCC(N[C@@H]2CO[C@H](CNC(=O)c3cccs3)[C@H]2O)CC1	-3.68
Cc1cc(C)n(CC2CCCN2C(=O)c2nccc3ccccc23)n1 (stereo not drawn)	117.1
CCN1C(=O)COC[C@@H]1[C@H](O)c1ccc(NC(=O)COC)cc1	-2.196
O=C1NCCN1C1CCN(Cc2coc(-c3ccc(F)cc3)n2)CC1	91.35
O=C(CCc1nnc2ccccn2c1=O)NCc1cccnc1	121.1
COc1ccc(CN2C[C@@H]3COC[C@]3(COc3cccnc3)C2)cc1.O=C(O)C(F)(F)F.O=C(O)C(F)(F)F	13.03
CCC(=O)Nc1ccc2c(c1)CN(C(=O)c1ccco1)CC2	20.51
Cc1nn(C)c(C)c1C1CCCN1Cc1nc2ccccc2c(=O)[nH]1 (stereo not drawn)	97.01
CN(Cc1cc(Br)cn1C)C(=O)Cc1cccc(O)c1	-22.7
O=C(NCCCN1CCCC1)c1n[nH]c(=O)c2ccccc12	0.5839
Cc1noc(C)c1C(C)NC(=O)N1CCC(NC(=O)c2ccsc2)CC1 (stereo not drawn)	-3.825
CCn1cc2c(n1)C(COC)CN(C(=O)COc1ccccc1C)C2 (stereo not drawn)	-8.136
O=C1C[C@@H]2CCN(Cc3ccccc3)C[C@@H]2CCN1C1CCCCC1	-3.832
CCn1cc2c(n1)CN(Cc1sccc1C)CC2COCC1CC1.O=C(O)C(F)(F)F (stereo not drawn)	6.988
Cc1cc(=O)[nH]c(NCCNC(=O)c2ccccc2N2CCCC2)n1	13.63

SMILES	Percent Effect [%]
O=C(NC[C@H]1OC[C@@H](NC2CCC(F)(F)CC2)[C@@H]1O)C1CC1	-11.71
CC(C)OC(=O)N1C[C@H]2CC[C@@H]1CN(C(=O)c1ccccn1)C2	1.179
O=C(NCC1CCOC1)c1csc(-c2ccco2)n1 (stereo not drawn)	5.751
Cc1n[nH]c(C2CN(CCNC3CCCCC3)CCO2)n1 (stereo not drawn)	13.35
CC(=O)N1CCCCCC1C1CCN(Cc2nnc(C(C)(C)C)o2)CC1.Cl (stereo not drawn)	-4.894
O=C1c2cc(Br)cc(Br)c2OCC1(CN1CCCC1)CN1CCCC1	108.8
O=C(CC1CCCO1)NCCCC(=O)Nc1ccc(Cl)cc1 (stereo not drawn)	117.3
Cn1ccc(C(=O)NC2CCC23CCN(Cc2nccs2)CC3)c1 (stereo not drawn)	125.2
Cc1nnc2n1CCN(C(=O)c1cc(Cl)c(Cl)n1C)C2	-5.044
c1cnc(N2CCC(c3csc(Nc4cnccn4)n3)CC2)nc1	101.3
CCC(O)CN1CCN(C(=O)CCSC)CC1 (stereo not drawn)	1.956
CC(CS(C)(=O)=O)N(C(=O)Nc1cc(F)ccc1Cl)C1CC1 (stereo not drawn)	14.25
CCN1CC2(CCC1=O)CCN(CCc1nccn1C)CC2	-0.2825
CC(O)CN1CCN(C(=O)c2cnc(OC(C)C)c(Cl)c2)CC1 (stereo not drawn)	-53.57
CCOc1cccc(C(C)NC(=O)N2CCC(C(N)=O)CC2)c1 (stereo not drawn)	-12.9
Cc1cc(NC(=O)NCc2ccc(C)s2)no1	3.366
Cc1nn(C)c(C)c1CC(=O)NCc1ccnc(OC2CCCC2)c1	-17.69
CC(C)[C@@H]1CN(C(=O)NCc2ccco2)C[C@H]1NS(=O)(=O)N(C)C	8.904
Cn1cc(CN2CCn3cc(CNC(=O)CC4CC4)nc3C2)cn1.O=C(O)C(F)(F)F	-2.745
O=C(NCCNc1ncccn1)C1CCN(C(=O)c2ccoc2)CC1	101.2
